Screening data deposited in PubChem BioAssay by National Center for Advancing Translational Sciences (NCATS).
TDP1 cell CPT = growth inhibition of DT40 Tdp1-/-;hTDP1 cells with camptothecin (screen for TDP1 inhibitors); AID 686979; Potency, µM (titrated, usually from 46.2 µM), for inactives: top-dose activity change, negative = growth inhibition, most hits filed as inhibitors; 420,000 tested, 12% active; chicken DT40 Tdp1-/-;hTDP1 cells + 20 nM CPT, ATP luminescence, 48 h; also: potency is read from the fitted curve at half-maximal effect; % is scaled to controls: 0 for no effect and ±100 for the full control effect; nearly all actives have a fitted effect of over 55% in size
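Cell growth measured by CellTiter-Glo luminescence after a minimum 48 h, 37 C compound exposure with 20 nM CPT in Tdp1-knockout DT40 cells stably expressing hTDP1, seeded 400/well; qHTS titration format.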
Chronic BCR inh = chronic active BCR signaling inhibition | 340,000 tested, 0.05% active | Potency, µM (series often up to 46.1 µM), inactives show at the highest dose activity change, negative = inhibition, actives largely listed as inhibitors | AID 493014 | ABC-DLBCL IkBa-CBG/CBR reporter, luminescence ratio, 4 h; active = well fitted inhibition curve with a large enough effect in the signal ratio, with a control signal flat, not every such curve was filed as active; inconclusive = small, poorly fitted or top-dose-only effect, or effect the other way, or a change in a side signal; the % refers to the signal ratio;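 also: potency is read from the fitted curve at half-maximal effect; plate controls were basal doxycycline-induced cells for no effect and cells given 10 µM MG132 for full effect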
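TMD8 human ABC-DLBCL cells with doxycycline-inducible IκBα–green luciferase fusion and unfused red luciferase, in 0.5% FBS medium; compounds up to 46 uM, 4 h at 37C. Green/red luminescence ratio, filter-overlap corrected, fitted to concentration-response curves.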
IL1B secr inh = blocks inflammasome-driven IL-1 beta release. THP-1 LPS/ATP IL-1B secretion, AlphaLISA, 16 h; active compounds read low. activity change, % at 57.5 µM. 360,000 tested, 4.7% active; in the data active = activity change below about -50%; inconclusive = mostly about -30% to -49%; also: % is scaled to controls: 0 for no effect and ±100 for the full control effect
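THP-1 cells pretreated 1 hr with compounds (up to 57.5 uM final), then stimulated with LPS (250 ng/mL final) plus ATP (1.25 mM final); secreted IL-1B measured by AlphaLISA after 16 hr, decreased signal indicating inhibition.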
MCF10A rerep = induces DNA re-replication in MCF 10a normal breast cells; Potency, µM (top dose mostly 46.1 µM), without a hit: top-dose activity, positive = re-replication, usual class: activators; MCF 10A DNA re-replication, Hoechst nuclear intensity, 48 h; 350,000 tested, 2.9% active; also: potency is read from the fitted curve at half-maximal effect; % of control where 0% means no effect; nearly all actives have a fitted effect of over 50% in size
TDP1 cell noCPT = qHTS for Inhibitors of human tyrosyl-DNA phosphodiesterase 1 (TDP1): qHTS in cells in absence of CPT; AID 686978, 2013; DT40 Tdp1-/- hTDP1 cells, no CPT, ATP luminescence, 48 h; Potency, µM (series often up to 46.2 µM), for the others: at the highest dose activity change, negative = growth inhibition, usual class: inhibitors; 420,000 tested, 15% active; also: potency is read from the fitted curve at half-maximal effect; % is scaled to controls: 0 for no effect and ±100 for the full control effect; nearly all actives have a fitted effect of over 55% in size
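Growth kinetics read by CellTiter-Glo luminescence after ≥48 hr at 37 °C. Cells: DT40 Tdp1-/- stably carrying human TDP1, 400 per well, compound exposure in the absence of CPT (DMSO vehicle).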
SW480 rereplic = induces DNA re-replication in SW480 colon adenocarcinoma cells. AID 624297. Potency, µM (series often up to 46.1 µM), inactives show at the highest dose re-replication activation, usual class: activators. SW480 DNA re-replication, Hoechst DNA content imaging, 48 h. 340,000 tested, 1.8% active; also: potency is read from the fitted curve at half-maximal effect; % of control where 0% means no effect; nearly all actives have a fitted effect of over 55% in size
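Readout is total intensity of Hoechst-stained nuclei, excited at 405 nm and collected at 500-530 nm. Compound treatment lasted 48 hr at 37 C in 5% CO2 before staining.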
An asterisk follows results filed as active; i = inactive; ? = inconclusive; / = no result shown; ! = a repeat was not active. Compounds with a hit are over-represented: about 19% of the library has one in this group of screens. Unless noted, calls follow the shape of the dose curve; as a rule, active = well fitted curve in the direction sought with a large enough effect; inconclusive = small, poorly fitted or top-dose-only effect, or another doubt; inactive = no such curve, though single readings can be large; an effect the other way counts as inactive or inconclusive.

SMILES	TDP1 cell CPT	Chronic BCR inh	IL1B secr inh	MCF10A rerep	TDP1 cell noCPT	SW480 rereplic
O=C(N/N=C\c1ccc(O)c([N+](=O)[O-])c1)c1ccccc1-n1cccc1	-5%	-1%	0	1%	?	3%
O=Cc1ccc(OCCCOc2cccc3cccnc23)cc1	-10%	?	-16	9%	?	-7%
Cc1cc2ccccc2n1CCNC(=O)c1cccc(Cl)c1	15µM*	/	/	/	7.3µM*	/
CN(C)c1ccc(-c2nnn(Cc3ccccc3Br)n2)cc1	-21%	-5%	-15	13%	?	18%
Cc1ccc2c(C)c(C(=O)NCC(c3ccc(Cl)cc3)N3CCOCC3)oc2c1 (stereo not drawn)	15µM*	/	/	/	12µM*	/
COc1ccc(CN2C(=O)C(CC(C)C)Nc3ncnc(N4CCOCC4)c32)cc1 (stereo not drawn)	3%	-7%	14	0%	-9%	-2%
O=C(NCCc1ccccc1)C1CCC(Cn2c(=O)c3ccccc3n(Cc3cccc(F)c3)c2=O)CC1 (stereo not drawn)	?	0%	16	?	?	1%
C[C@@H]1CC2C3CCC4=CC(=O)C=C[C@]4(C)[C@@]3(F)[C@@H](O)C[C@]2(C)[C@@]1(O)C(=O)COC(=O)c1cccc(S(=O)(=O)O)c1 (stereo partly drawn)	/	/	/	4%	/	-5%
Cc1ccc2c(c1)c1c(n2CC(O)CN2CCC(C)CC2)CCCC1 (stereo not drawn)	?	2%	-65*	25%	26µM*	116%
CCCNC(=O)c1ccc2c(c1)sc1nc(-c3ccc(C)cc3)cn12	5.8µM*	/	/	/	5.8µM*	/
Cc1ccc(C(=O)Nc2ccccc2C(N)=O)o1	-14%	/	-10	1%	8%	0%
CS(=O)(=O)c1ccc(C(=O)Nc2ccc(N3CCOCC3)cc2)c(Cl)c1	4%	0%	-22	0%	?	?
COc1ccc(C(CNC(=O)Cc2cccs2)N(C)C)cc1 (stereo not drawn)	-2%	3%	29	7%	1%	7%
Cc1cccc(N2CC(O)(c3cccs3)[N+]3=C2CCCC3)c1C (stereo not drawn)	?	-1%	0	-6%	21µM*	?
CCCOc1ccc(C2C(=O)N(C3CCCCC3)CC(=O)N2CCc2ccccc2)cc1OC (stereo not drawn)	?	-3%	/	/	?	/
CSc1ccc(CCNC(=O)C2CCCN(S(=O)(=O)N(C)c3ccc(F)cc3)C2)cc1 (stereo not drawn)	6.5µM*	/	/	/	9.2µM*	/
COc1ccccc1N1CCN(C(=O)C(=O)c2cccc([N+](=O)[O-])c2)CC1	?	/	29	/	?	/
CC1CCCCC1NC(=O)CN1CCN(S(=O)(=O)c2ccc(Br)s2)CC1 (stereo not drawn)	?	-11%	-18	2%	-29%	1%
O=C(NC(=S)NCCc1ccccc1)c1cccc(Cl)c1	-13%	5%	-26	?	-27%	2%
Fc1ccc(NC(=S)N/N=C/c2ccc(F)c(F)c2)cc1	4.1µM*	?	31	-3%	6.5µM*	-5%
O=S(=O)(NCC(c1ccco1)N1CCCCC1)c1ccccc1C(F)(F)F (stereo not drawn)	?	?	0	3%	?	-1%
O=C(Nc1ccccc1)Nc1ccc(O)c2ccccc12	1.6µM*	/	41	2%	12µM*	?
COC(=O)[C@]12CCCCC=C1N(CCc1ccc(OC)c(OC)c1)C(=O)[C@H](CC(=O)NCc1ccc(OC)c(OC)c1)C2	29µM*	/	-18	/	16µM*	/
O=C(Nc1ccsc1C(=O)N1CCCC1)c1ccccc1	16µM*	2%	-7	2%	21µM*	-5%
COC(=O)c1cccc(CSc2nc(-c3ccccc3)c(C#N)c(=O)[nH]2)c1	2%	1%	36	?	10%	-9%
SMILES	TDP1 cell CPT	Chronic BCR inh	IL1B secr inh	MCF10A rerep	TDP1 cell noCPT	SW480 rereplic
Cc1ccc(OCc2nc3ccccc3n2C(C(=O)NC(C)(C)C)c2ccncc2)cc1 (stereo not drawn)	-6%	/	-21	/	2%	/
C=CC[C@H](CC(=O)N(CCO)Cc1ccccc1)C(=O)N[C@H](C)COC(=O)[C@@H](CC=C)Cc1ccc(F)cc1	?	?	-16	21%	21µM*	10%
c1ccc(CC2CCN(C3=Nc4cccc5cccc3c45)CC2)cc1	?	?	-30	9.2µM*	9.2µM*	?
Cc1cc(=O)c(C(=O)NCCCc2ccncc2)c2n1-c1ccccc1SC(c1cccs1)C2 (stereo not drawn)	?	/	/	/	-19%	/
Cc1cc(NC(=O)Cn2nc(C)c([N+](=O)[O-])c2C)no1	-12%	0%	4	0%	-10%	-12%
C[C@@H](NC(=O)/C(C#N)=C/c1ccc(O)c(O)c1)c1ccccc1	24µM*	-6%	28	-8%	13µM*!	18%
CC(C)C[C@H]1CN([C@@H](Cc2ccccc2)CN2CCC[C@@H]2CN2C(=O)C(=O)NC[C@@H]2Cc2ccc(O)cc2)C(=O)C(=O)N1CC1CCCCC1	-23%	/	-23	/	?	/
CC(C)(C)c1csc(NC(=O)C2COc3ccccc3O2)n1 (stereo not drawn)	?	3%	i	-6%	?	?
CC(=O)N1CCN(c2c(F)c(F)c(C(F)(F)F)c(F)c2F)CC1	?	-17%	12	2%	15µM*	-2%
Cc1ccc(CNC(=O)CCn2cc(-c3ccc(C)cc3)nc2CCN)cc1	?	-1%	?	-6%	?	3%
COc1ccc2[nH]c(=O)c(CN(C(=O)C3CCCO3)c3cccc(C)c3)cc2c1 (stereo not drawn)	/	-6%	/	/	/	/
COc1ccc(S(=O)(=O)N2CCOCC2)cc1NC(=O)CN(C)CC(=O)Nc1cccc(F)c1	-18%	-11%	-9	8%	-14%	-1%
Cc1ccc(C(=O)Cc2ccccc2)o1	-16%	-3%	12	1%	-1%	1µM*
S=C1SCN(CC2CC2)CN1CC1CC1	0.58µM*	?	-24	-1%	4.6µM*	5.8µM*
O=C(Nc1ccccc1)n1cc(-c2ccccn2)c(N2CCOCC2)n1	-8%	-3%	36	-1%	?	2%
CN1CCN(c2ccc(Cl)cc2NC(=O)c2ccc(S(=O)(=O)N(C)C)cc2)CC1	18µM*	?	?	19%	?	11µM*
O=C(Oc1ccc(OC(=O)N2CCCCC2)cc1)c1ccccc1	?	-3%	-4	3%	0.046µM*	-3%
Cc1ccccc1N1CCN(C2CCCN(C(=O)c3ccsc3)C2)CC1 (stereo not drawn)	?	0%	i	?	?	2%
